Sampled rows, rich in hits. Any-hit rate of the full collection: about 32%.
CYP2C19 act: human CYP2C19 activators, primary screen, biochemical, luminescence | activation factor at 5 µM | Cytochrome P450 2C19 (Homo sapiens), P33261 | AID 1025, 2008 | 96,000 tested, under 10 active | recombinant CYP2C19, luciferin-H EGE luminescence; active compounds read high; 0 = fully inhibited enzyme, 1 = untreated enzyme;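 active means activation factor of at least 2 at 5 µM in the primary screen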
Target sequence (P33261 whole entry, looked up): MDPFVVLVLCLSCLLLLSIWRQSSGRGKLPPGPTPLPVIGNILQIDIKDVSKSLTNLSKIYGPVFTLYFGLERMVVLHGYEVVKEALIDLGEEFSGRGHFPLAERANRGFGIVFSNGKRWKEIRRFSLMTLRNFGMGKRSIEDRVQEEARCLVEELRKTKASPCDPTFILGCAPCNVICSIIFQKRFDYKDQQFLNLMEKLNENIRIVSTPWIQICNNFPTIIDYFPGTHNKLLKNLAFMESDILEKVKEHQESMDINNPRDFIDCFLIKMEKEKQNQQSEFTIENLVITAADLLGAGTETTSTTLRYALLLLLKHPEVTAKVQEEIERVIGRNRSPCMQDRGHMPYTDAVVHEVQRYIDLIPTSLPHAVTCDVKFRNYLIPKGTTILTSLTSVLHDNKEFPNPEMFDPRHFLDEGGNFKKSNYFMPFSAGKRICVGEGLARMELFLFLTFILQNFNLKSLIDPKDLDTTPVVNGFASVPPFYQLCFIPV
CYP2C9 activ: human CYP2C9 activators, primary screen, biochemical, luminescence | Cytochrome P450 2C9 (Homo sapiens), P11712 | recombinant CYP2C9, luciferin-H conversion; active compounds read high; factor 1 = untreated enzyme, 0 = blocked | activation factor at 5 µM | 96,000 compounds, 1.4% hits;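 active means activation factor of 2 or more for CYP2C9 at a 5 µM dose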
PostGolgi ctrl: growth inhibition of yeast control strain, primary screen, counter-screen for post-Golgi transport modulator project | 98,000 compounds, 5% hits | efflux-deficient yeast background strain, growth absorbance A615, 16 h | inhibition, % at 10 µM
PostGolgi yeast: phenotypic screen on post-Golgi transport, primary screen. AID 739, 2007. inhibition, % at 10 µM. post-Golgi transport phenotypic cell assay. 98,000 compounds, 0.9% hits;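 further: yeast cells grown in 1536-well plates; yeast grown about 18 h at 30C before absorbance read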
CYP2C9 inhib: blockers of cytochrome P450 2C9 activity – biochemical, luminescence, ADME assay, primary screen; P11712; CYP2C9 Supersomes, luciferin-H conversion; inhibition, % at 5 µM; 96,000 compounds, 20% hits;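 active means blocking of liver enzyme CYP2C9 beyond about 50% at 5 µM, limit read from the data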
CYP2C19 inh: blockers of cytochrome P450 2C19 activity – biochemical, luminescence, ADME assay, primary screen. 96,000 compounds, 21% hits. inhibition, % at 5 µM. CYP2C19 Supersomes, luciferin-H EGE luminescence, 30 min. P33261;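 active means CYP2C19 inhibition above a set limit at 5 µM in the primary screen, cut at about 50% in these data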
Hits are given with their value; . = inactive; / = not tested or not shown. Unless noted, no stated cut-off is given here; in the data, active means inhibition above about 30%; inactive means the rest.

SMILES	CYP2C19 act	CYP2C9 activ	PostGolgi ctrl	PostGolgi yeast	CYP2C9 inhib	CYP2C19 inh
COc1cc(C(=O)Nc2nc(-c3cccs3)cs2)cc(OC)c1OC	.	.	48	.	.	.
CCOc1ccccc1NC(=O)C1C2C=CC(O2)C1C(=O)O (stereo not given)	.	.	.	.	.	.
O=C(NC1CCCCC1)Sc1ccc(Cl)cc1	.	.	.	.	.	.
CC1(C)CCCN(C(=O)c2coc(=O)c(Br)c2)C1	.	.	.	.	.	.
CC(C)(C)C(=O)N1CCN(c2ccc([N+](=O)[O-])c(NCC3CCCO3)c2)CC1 (stereo not given)	.	.	.	.	.	.
COc1ccc(Nc2nccc3c2nnn3C)cc1	.	.	.	.	.	.
Cc1c(C(=O)OCC(C)C)[nH]c2c1C(=O)CC(c1cccs1)C2 (stereo not given)	.	.	.	.	92	80
CCOc1cc(S(=O)(=O)Nc2ccc(Cl)cn2)ccc1F	.	.	.	.	96	.
CCCCOC(=O)C1=C(C)Nc2ncnn2C1c1cccc(OC)c1OC (stereo not given)	.	.	.	.	57.9	81.7
CCCc1nnc(SCC(=O)N2CCCC(C)C2)n1CC1CCCO1 (stereo not given)	.	.	.	.	.	.
COc1ccc(OC)c(NC(=O)C2COc3ccccc3O2)c1 (stereo not given)	.	.	.	.	.	66.9
CCCn1c(CN(Cc2ccccc2)Cc2ccccc2)nc2c1c(=O)n(C)c(=O)n2C	.	.	.	.	86.6	.
N#CCCN(CCC#N)C(=O)c1ccc2c(c1)OCO2	.	.	.	.	.	.
COc1ccc(C)cc1S(=O)(=O)N1c2ccccc2CC1C (stereo not given)	.	.	.	.	96	96
C=CCOC(=O)C(C#N)c1nc2ccccc2nc1N1CCC(C(=O)OCC)CC1 (stereo not given)	.	.	.	.	56.0	.
COc1ccc(CNC(=O)CCCOc2cc(=O)n(C)c3ccccc23)cc1	.	.	.	.	77.6	91.7
Cc1csc2nc(CSc3ccc(Cl)cc3)cn12	.	3.6	.	.	.	73
Cc1[nH]nc2c1C(c1ccsc1C)C(C#N)=C(N)O2 (stereo not given)	.	.	.	.	.	.
COc1cccc2cc(C(=O)N3CCN(C45CC6CC(CC(C6)C4)C5)CC3)c(=O)oc12	.	.	.	.	56	.
COC(=O)c1cc(NS(=O)(=O)c2ccc(NC(C)=O)cc2)cc(C(=O)OC)c1	.	.	.	.	.	53
CCOc1ccc(CC2CC(=O)NC2=O)cc1 (stereo not given)	.	.	.	.	.	.
CC(C)CC(c1nnnn1CC1CCCO1)N1CCN(c2cccc(Cl)c2)CC1 (stereo not given)	/	/	34	.	/	/
CCS(=O)(=O)NCCc1csc(-c2cccnc2)n1	.	.	.	.	.	.
CN(C)S(=O)(=O)n1ccnc1	.	.	.	.	.	.
CS(=O)(=O)N1CCN(C(=O)c2cc(-c3ccccc3)nc3ccccc23)CC1	.	.	.	.	.	.
SMILES	CYP2C19 act	CYP2C9 activ	PostGolgi ctrl	PostGolgi yeast	CYP2C9 inhib	CYP2C19 inh
C=CCn1c(CNC(=O)c2cccs2)nnc1SCC(=O)Nc1ccc(C(=O)O)cc1	.	.	.	.	.	.
Cc1ccccc1C(=O)N1CCC(C(=O)Nc2ccc3c(c2)OCCO3)CC1	.	.	.	.	.	.
O=C(COC(=O)c1cc(S(=O)(=O)N2CCOCC2)ccc1Cl)Nc1ccc2c(c1)OCO2	.	.	.	.	61	68
CC1(C)OC(=O)N(Cc2ccco2)C1(C)O (stereo not given)	.	.	.	.	.	.
S=c1[nH]nc(CSc2nc3ccccc3s2)n1C1CCCCC1	.	.	.	.	.	.
CN(CCOC(=O)c1ccc2c(c1)OCCO2)Cc1ccccc1	.	.	.	.	62	54
COc1ccc(NC(=O)c2cc(C(C)C)on2)c(OC)c1	.	2.8	.	.	.	.
COc1ccc(-c2noc(CCC(=O)Nc3cccc(C)c3)n2)cc1	.	.	.	.	.	.
